The results in this text go back to PubChem BioAssay (EPA / NIEHS).

The target of experiment [1] is Agonist Androgen Response Element (ARE), AR (gene 367) (UniProt P10275). As to the kind of experiment: OT_AR_ARELUC_AG_1440: Odyssey Thera (OT) 24-hour CHO-K1 Luciferase Assay for Agonist Androgen Response Element (ARE) (AID 2283379). The method, boiled down:
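Readout: luciferase bioluminescence from CHO-K1 ARE-luc cells, measured 24 h post-dosing; agonism = increased mean luminescence vs DMSO controls, fitted in positive direction.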

Experiment [2] concerns the target Estrogen receptor beta (Homo sapiens) (UniProt Q92731). As to the kind of experiment: OT_ER_ERbERb_1440: Odyssey Thera (OT) 24-hour HEK293T Protein-Complementation Assay for Estrogen Receptor-beta/-beta Homodimer (AID 2283380).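 Also: fluorescence gain from ER beta LBD homodimer complementation read by laser scanning cytometry; scored as signal increase over DMSO baseline for both agonists and antagonists.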 The method, boiled down: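 Fluorescence increase, nuclear for agonists or whole-cell for antagonists, relative to DMSO vehicle, quantified by laser scanning cytometer after fixation and Draq5 staining. Readout from 24 h treatment of HEK293T cells carrying complementation-paired ER beta LBD (aa 310-547).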

In experiment [3] the target is Estrogen receptor (Homo sapiens) (UniProt P03372). In words: OT_ERa_GFPERaERE_0480: Odyssey Thera (OT) 8-hour HeLa Transcription Induction Assay for Estrogen Receptor (AID 2283381; active = hit-call score of the fitted dose curve at least 0.9, where 1 is the maximum; inactive = score below 0.9). The method, boiled down:
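An 8 h HeLa transcription-induction format with a GFP reporter under ERE control, read by fluorescence microscopy; single endpoint fitted positively with DMSO as baseline.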

For experiment [4] the target is unchanged. As to the kind of experiment: OT_ERa_GFPERaERE_0120: Odyssey Thera (OT) 2-hour HeLa Transcription Induction Assay for Estrogen Receptor (AID 2283382). In outline:
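Two-hour compound treatment of HeLa cells preceded microscopy imaging of an inducible fluorescent reporter. Image-based quantification gave one endpoint, analysed for signal increase relative to DMSO controls.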

The target of experiment [5] is Bile acid receptor (Homo sapiens) (UniProt Q96RI1). In words: OT_FXR_FXRSRC1_0480: Odyssey Thera (OT) 8-hour HEK293T Protein-Complementation Assay for Farnesoid X receptor/SRC-1 Co-activator (AID 2283383). The method, boiled down:
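Readings were taken 8 h after dosing HEK293T cells in a split-reporter complementation format pairing FXR with SRC-1. Increased fluorescence relative to DMSO-treated wells defined activity.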

For experiment [6] the target is unchanged. As to the kind of experiment: OT_FXR_FXRSRC1_1440: Odyssey Thera (OT) 24-hour HEK293T Protein-Complementation Assay for Farnesoid X receptor/SRC-1 Co-activator (AID 2283384). The method, boiled down: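 Single endpoint, analysed for increased fluorescence against DMSO controls. HEK293T cells carrying FXR and SRC-1 linked to complementary reporter halves were exposed to chemicals for 24 h before reading.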

The target in experiment [7] is Retinoic acid receptor RXR-alpha (Homo sapiens) (UniProt P19793). In words: OT_NURR1_NURR1RXRa_0480: Odyssey Thera (OT) 8-hour HEK293T Protein Complementation Assay for Nurr1/retinoid X receptor (RXR) (AID 2283385). The method, boiled down:
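Gain in fluorescent complementation signal over DMSO, measured 8 hours after chemical dosing of human kidney HEK293T cells, indicated enhanced Nurr1–RXRα association.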

For experiment [8], the target named is mouse Estrogen Receptor alpha (Era), Esr1 (gene 13982) (UniProt P19785). In words: NVS_NR_mERa: NovaScreen (NVS) Nuclear Receptor Binding Assay for mouse Estrogen Receptor alpha (Era) (AID 2283378).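 Also: hit means loss of bound radioligand signal relative to DMSO.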 The method, boiled down:
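Cell-free radioligand binding with extracted mouse Era protein; competitive displacement of radiolabelled ligand, read by filter-based scintillation counting 18 hours after dosing. Loss of signal versus DMSO baseline taken as binding; single screening concentration 25 uM, actives followed in concentration series.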

For experiment [9], the target named is Peroxisome proliferator-activated receptor gamma (Homo sapiens) (UniProt P37231). As to the kind of experiment: OT_PPARg_PPARgSRC1_0480: Odyssey Thera (OT) 8-hour Protein-Complementation Assay for Peroxisome Proliferator-activated Receptor Gamma / SRC-1 Co-activator (AID 2283387). The method, boiled down:
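Split-YFP (IFP1/IFP2) PPARg/SRC-1 reporter, HEK293T, 37 °C, 5% CO2; 8 h compound; formaldehyde fix + Draq5; high-content imaging, N/C ratio, ≥350 cells/image, positive direction vs DMSO.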

For experiment [10] the target is unchanged. In words: OT_PPARg_PPARgSRC1_1440: Odyssey Thera (OT) 24-hour Protein-Complementation Assay for Peroxisome Proliferator-activated Receptor Gamma/ SRC-1 Co-activator (AID 2283388). In outline:
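HEK293T cells transiently transfected with PPARg and SRC-1 fused via (Gly4Ser)2 linker to split Venus YFP fragments (IFP1/IFP2) were dosed 24 h; fixed, Draq5-stained, imaged at 488/635 nm; nuclear/cytoplasmic fluorescence ratio scored versus DMSO baseline, gain-of-signal.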

Experiment [11] in a line: CEETOX_H295R_11DCORT: CeeTox H295R High-throughput Steroidogenesis Assay for 11-Deoxycortisol (11DCORT) (AID 2283432; active = hit-call score of the fitted dose curve at least 0.9, where 1 is the maximum; inactive = score below 0.9;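 also: 11-deoxycortisol secreted into the medium measured by LC-MS/MS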). The following applies: actives raise or lower the signal. In outline: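 Steroidogenesis in human H295R cells: 48 h chemical exposure after forskolin priming, 11-deoxycortisol measured by LC-MS/MS.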
A short description of experiment [12]: CEETOX_H295R_OHPREG: CeeTox H295R High-throughput Steroidogenesis Assay for OH-Pregnenolone (OHPREG) (AID 2283434; active = hit-call score of the fitted dose curve at least 0.9, where 1 is the maximum; inactive = score below 0.9). The following applies: actives raise or lower the signal. The method, boiled down:
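Secreted 17alpha-hydroxypregnenolone measured by HPLC-MS/MS after liquid-liquid extraction. Human adrenal H295R cells received 48 h forskolin (10 uM) stimulation before 48 h chemical exposure at 0.1% final DMSO; MTT viability in same wells; bidirectional fit against DMSO.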

Experiment [13] is described as follows: CEETOX_H295R_OHPROG: CeeTox H295R High-throughput Steroidogenesis Assay for OH-Progesterone (OHPROG) (AID 2283435; active = hit-call score of the fitted dose curve at least 0.9, where 1 is the maximum; inactive = score below 0.9;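 as to AC50: 17alpha-hydroxyprogesterone secreted into medium measured by HPLC-MS/MS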). The following applies: actives raise or lower the signal. The method, boiled down:
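Human adrenocortical H295R cells, passage 10 or lower, were treated with chemical for 48 h after forskolin priming, and hormone output in the medium was quantified by LC-MS/MS.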

Experiment [14] in a line: CEETOX_H295R_CORTIC: CeeTox H295R High-throughput Steroidogenesis Assay for Corticosterone (CORTIC) (AID 2283437; active = hit-call score of the fitted dose curve at least 0.9, where 1 is the maximum; inactive = score below 0.9). The following applies: actives raise or lower the signal. In outline: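 Medium corticosterone was quantified by tandem mass spectrometry following 48 hours of chemical exposure (0.1% DMSO) in human H295R cells previously stimulated 48 hours with 10 uM forskolin. Viability checked by MTT; chemicals diluted and retested when viability fell below 70%.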

A short description of experiment [15]: CEETOX_H295R_PROG: CeeTox H295R High-throughput Steroidogenesis Assay for Progesterone (PROG) (AID 2283442; active = hit-call score of the fitted dose curve at least 0.9, where 1 is the maximum; inactive = score below 0.9;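 also: human H295R adrenal cells primed with 10 µM forskolin before dosing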). The following applies: actives raise or lower the signal. The method, boiled down: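 H295R human adrenal cells were prestimulated with 10 uM forskolin for 48 h, then exposed to test chemical (0.1% DMSO final) for 48 h. Medium progesterone was MTBE-extracted and quantified by HPLC-MS/MS, with bidirectional fitting against DMSO.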

In experiment [16] the target is human Norepinephrine Transporter (NET), SLC6A2 (gene 6530) (UniProt P23975). In words: NVS_TR_hNET: NovaScreen (NVS) Transporter Assay for human Norepinephrine Transporter (NET) (AID 2283377).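 Also: cell-free membrane protein extracted from CHO cells expressing human NET; displacement of radioligand from human NET seen as loss of scintillation signal.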 In outline:
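Single-concentration duplicate screen at 25 uM, then concentration-response for actives; displacement of specific radioligand from human NET in CHO membrane extracts, filter-based scintillation detection at 1 h relative to DMSO.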

Experiment [17] addresses Retinoic acid receptor RXR-alpha (Homo sapiens) (UniProt P19793). In words: OT_NURR1_NURR1RXRa_1440: Odyssey Thera (OT) 24-hour HEK293T Protein Complementation Assay for Nurr1/retinoid X receptor (RXR) (AID 2283386). In outline: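 Cell-based binding reporter: HEK293T cells, 24 h exposure, fluorescence-detected fragment complementation, DMSO as baseline.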

The structures appear in SMILES notation. Inconclusive results are not listed. The source made the active and inactive calls. The calls were made as follows, unless noted: active = hit-call score of the fitted dose curve at least 0.9, where 1 is the maximum; inconclusive = response in the unintended direction; inactive = score below 0.9.

Sequence of Estrogen receptor beta (Homo sapiens) (Q92731 whole entry, looked up, the tested form may be a part): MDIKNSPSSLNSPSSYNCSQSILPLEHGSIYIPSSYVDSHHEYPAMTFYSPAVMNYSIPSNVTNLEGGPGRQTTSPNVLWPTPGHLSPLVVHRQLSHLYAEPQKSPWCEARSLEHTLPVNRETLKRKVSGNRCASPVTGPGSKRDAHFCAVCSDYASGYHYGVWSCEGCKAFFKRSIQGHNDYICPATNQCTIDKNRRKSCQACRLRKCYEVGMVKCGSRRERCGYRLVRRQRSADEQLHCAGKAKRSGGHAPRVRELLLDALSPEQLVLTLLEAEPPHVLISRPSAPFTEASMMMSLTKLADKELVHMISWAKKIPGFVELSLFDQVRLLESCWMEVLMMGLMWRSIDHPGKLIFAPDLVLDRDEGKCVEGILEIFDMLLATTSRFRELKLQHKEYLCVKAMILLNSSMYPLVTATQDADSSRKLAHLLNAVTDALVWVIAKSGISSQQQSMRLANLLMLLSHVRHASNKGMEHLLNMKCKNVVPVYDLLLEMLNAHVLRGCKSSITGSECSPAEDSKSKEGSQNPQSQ
Sequence of Peroxisome proliferator-activated receptor gamma (Homo sapiens) (P37231 whole entry, looked up): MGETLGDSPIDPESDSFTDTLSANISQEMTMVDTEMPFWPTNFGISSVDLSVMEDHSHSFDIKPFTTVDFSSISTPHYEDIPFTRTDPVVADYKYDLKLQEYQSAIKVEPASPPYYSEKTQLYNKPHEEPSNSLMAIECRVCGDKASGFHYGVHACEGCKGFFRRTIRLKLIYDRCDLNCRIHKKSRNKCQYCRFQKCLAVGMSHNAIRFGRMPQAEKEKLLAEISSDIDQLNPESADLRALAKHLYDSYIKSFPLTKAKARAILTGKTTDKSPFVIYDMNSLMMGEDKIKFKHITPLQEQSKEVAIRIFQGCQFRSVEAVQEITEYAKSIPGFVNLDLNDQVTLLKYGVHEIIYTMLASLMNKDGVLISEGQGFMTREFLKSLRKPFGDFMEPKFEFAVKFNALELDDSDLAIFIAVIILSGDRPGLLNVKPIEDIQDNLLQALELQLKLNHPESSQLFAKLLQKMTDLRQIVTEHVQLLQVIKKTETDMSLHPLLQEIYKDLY
Sequence of mouse Estrogen Receptor alpha (Era), Esr1 (gene 13982) (P19785 whole entry, looked up): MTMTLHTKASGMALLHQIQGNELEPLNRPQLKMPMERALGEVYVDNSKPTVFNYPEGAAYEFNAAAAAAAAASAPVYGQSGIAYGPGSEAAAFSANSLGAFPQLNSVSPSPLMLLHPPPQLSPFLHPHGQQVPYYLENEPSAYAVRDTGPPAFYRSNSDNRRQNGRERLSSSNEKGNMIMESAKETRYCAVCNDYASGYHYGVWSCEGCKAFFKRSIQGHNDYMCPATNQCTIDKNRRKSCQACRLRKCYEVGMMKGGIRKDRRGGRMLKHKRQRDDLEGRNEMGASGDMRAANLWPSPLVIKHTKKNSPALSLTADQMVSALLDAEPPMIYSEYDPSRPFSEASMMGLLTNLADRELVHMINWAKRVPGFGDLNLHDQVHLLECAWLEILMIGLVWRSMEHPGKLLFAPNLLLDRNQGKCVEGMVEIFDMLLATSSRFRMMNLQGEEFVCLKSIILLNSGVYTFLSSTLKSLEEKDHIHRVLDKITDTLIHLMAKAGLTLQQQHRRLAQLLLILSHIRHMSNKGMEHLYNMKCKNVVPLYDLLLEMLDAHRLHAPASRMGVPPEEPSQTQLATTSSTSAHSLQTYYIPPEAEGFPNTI
Sequence of Retinoic acid receptor RXR-alpha (Homo sapiens) (P19793 whole entry, looked up, the tested form may be a part): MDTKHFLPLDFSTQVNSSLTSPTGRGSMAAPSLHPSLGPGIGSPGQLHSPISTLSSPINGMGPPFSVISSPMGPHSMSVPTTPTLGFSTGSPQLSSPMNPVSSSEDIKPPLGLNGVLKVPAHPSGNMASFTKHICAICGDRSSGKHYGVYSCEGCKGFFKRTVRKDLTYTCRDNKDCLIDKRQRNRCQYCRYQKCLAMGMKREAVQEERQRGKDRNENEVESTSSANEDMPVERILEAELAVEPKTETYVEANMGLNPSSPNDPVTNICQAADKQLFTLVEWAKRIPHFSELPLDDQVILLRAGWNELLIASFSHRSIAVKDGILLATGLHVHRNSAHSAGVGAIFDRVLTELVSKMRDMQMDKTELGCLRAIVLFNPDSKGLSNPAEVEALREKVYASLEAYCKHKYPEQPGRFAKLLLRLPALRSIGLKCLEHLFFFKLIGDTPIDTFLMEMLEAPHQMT
Sequence of Estrogen receptor (Homo sapiens) (P03372 whole entry, looked up): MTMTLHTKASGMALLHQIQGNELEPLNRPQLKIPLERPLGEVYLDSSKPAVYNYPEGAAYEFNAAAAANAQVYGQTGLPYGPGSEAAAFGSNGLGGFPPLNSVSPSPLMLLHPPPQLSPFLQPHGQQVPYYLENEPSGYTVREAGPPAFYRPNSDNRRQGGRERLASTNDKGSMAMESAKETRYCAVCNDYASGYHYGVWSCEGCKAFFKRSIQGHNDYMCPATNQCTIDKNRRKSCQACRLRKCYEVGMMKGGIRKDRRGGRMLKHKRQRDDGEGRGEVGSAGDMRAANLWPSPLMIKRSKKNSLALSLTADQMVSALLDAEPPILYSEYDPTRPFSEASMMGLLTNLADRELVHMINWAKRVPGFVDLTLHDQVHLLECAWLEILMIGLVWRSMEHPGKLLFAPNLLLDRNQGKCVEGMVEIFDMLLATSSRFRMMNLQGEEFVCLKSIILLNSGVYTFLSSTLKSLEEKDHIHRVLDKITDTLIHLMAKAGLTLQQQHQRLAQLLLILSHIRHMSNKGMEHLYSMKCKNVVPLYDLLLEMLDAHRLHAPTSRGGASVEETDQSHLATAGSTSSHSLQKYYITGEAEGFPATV
Sequence of Agonist Androgen Response Element (ARE), AR (gene 367) (P10275 whole entry, looked up): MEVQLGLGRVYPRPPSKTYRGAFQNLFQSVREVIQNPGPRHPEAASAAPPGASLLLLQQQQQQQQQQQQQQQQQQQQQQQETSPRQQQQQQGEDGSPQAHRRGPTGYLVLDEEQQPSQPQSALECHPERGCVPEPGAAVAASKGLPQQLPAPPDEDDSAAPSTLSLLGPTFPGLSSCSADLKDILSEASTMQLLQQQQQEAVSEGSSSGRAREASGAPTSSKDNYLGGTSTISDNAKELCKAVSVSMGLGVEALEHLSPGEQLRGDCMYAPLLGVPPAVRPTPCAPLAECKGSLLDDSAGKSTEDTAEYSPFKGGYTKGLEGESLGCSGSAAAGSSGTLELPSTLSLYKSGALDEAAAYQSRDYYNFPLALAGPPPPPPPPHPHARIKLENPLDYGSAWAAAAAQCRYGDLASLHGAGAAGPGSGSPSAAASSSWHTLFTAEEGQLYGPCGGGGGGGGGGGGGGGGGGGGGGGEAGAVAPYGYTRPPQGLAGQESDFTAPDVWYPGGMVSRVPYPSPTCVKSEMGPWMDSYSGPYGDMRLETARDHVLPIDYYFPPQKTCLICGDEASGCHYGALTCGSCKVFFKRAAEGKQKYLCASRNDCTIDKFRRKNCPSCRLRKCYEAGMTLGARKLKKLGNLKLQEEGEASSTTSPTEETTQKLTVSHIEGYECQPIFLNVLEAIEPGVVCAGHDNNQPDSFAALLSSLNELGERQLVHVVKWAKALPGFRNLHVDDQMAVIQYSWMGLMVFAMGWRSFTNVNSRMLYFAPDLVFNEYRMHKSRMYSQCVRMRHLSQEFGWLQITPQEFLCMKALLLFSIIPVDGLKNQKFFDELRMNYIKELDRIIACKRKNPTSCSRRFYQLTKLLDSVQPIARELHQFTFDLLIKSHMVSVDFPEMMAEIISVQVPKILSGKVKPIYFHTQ
Sequence of Bile acid receptor (Homo sapiens) (Q96RI1 whole entry, looked up): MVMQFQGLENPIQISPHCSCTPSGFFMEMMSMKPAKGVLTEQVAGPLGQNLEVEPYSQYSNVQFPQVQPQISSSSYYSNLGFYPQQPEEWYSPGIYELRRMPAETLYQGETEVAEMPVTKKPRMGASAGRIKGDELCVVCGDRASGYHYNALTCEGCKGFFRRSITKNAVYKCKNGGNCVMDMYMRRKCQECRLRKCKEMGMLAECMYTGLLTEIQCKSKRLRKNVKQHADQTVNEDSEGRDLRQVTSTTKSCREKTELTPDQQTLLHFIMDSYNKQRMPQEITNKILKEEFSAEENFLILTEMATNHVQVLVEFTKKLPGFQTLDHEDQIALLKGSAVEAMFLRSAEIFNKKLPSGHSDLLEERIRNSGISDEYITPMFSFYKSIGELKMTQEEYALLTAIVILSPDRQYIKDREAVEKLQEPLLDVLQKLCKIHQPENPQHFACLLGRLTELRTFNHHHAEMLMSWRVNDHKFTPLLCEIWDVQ
Sequence of human Norepinephrine Transporter (NET), SLC6A2 (gene 6530) (P23975 whole entry, looked up): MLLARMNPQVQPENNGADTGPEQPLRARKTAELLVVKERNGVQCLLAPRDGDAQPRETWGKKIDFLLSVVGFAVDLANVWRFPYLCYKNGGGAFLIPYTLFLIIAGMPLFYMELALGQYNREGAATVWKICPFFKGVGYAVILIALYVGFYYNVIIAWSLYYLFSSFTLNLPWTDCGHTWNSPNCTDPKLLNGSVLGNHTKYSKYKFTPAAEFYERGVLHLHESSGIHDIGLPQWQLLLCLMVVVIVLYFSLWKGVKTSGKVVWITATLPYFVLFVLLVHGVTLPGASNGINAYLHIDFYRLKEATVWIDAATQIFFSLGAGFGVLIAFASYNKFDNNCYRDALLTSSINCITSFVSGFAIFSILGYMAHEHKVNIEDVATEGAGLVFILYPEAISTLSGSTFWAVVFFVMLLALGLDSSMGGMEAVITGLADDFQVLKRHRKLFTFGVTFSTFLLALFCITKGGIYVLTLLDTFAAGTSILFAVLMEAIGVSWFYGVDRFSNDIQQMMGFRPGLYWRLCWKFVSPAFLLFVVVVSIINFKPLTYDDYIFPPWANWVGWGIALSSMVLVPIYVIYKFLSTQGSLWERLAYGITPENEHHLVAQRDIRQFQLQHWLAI

As for `CCC[Si](OC)(OC)OC`, the result in experiment [1], in [2], in [3], in [4], in experiment [5] and in experiment [6] was inactive. In experiment [7], the compound was called inactive.
Take `CO[Si](C)(C)OC`: the call in [8], in experiment [2], in experiment [3], in experiment [4], in experiment [7] and in experiment [9] was inactive. The outcome in experiment [10] was inactive.
As a reminder, the AC50 is the midpoint of the concentration-response curve, whichever way the signal moves. In the case of `C=C[Si](OCCOC)(OCCOC)OCCOC`, in [8], the AC50 was 10.5 µM (active). Besides, the result in experiment [3], in [4], in [5], in experiment [9] and in experiment [10] was inactive.
On to `CC(CCC(=O)O)(c1ccc(O)cc1)c1ccc(O)cc1`, for which the AC50 in experiment [8] was 6.23 µM (active); in experiment [2] it was 52.3 µM (active); in [3] it was 47.1 µM (active); in experiment [4], 35.7 µM (active). The result in [5], in experiment [6], in experiment [7], in experiment [9] and in experiment [10] was inactive.
On to `CC(C)(c1ccccc1)c1ccc(Nc2ccc(C(C)(C)c3ccccc3)cc2)cc1`, for which the call in [8], in experiment [3], in experiment [4], in experiment [7], in [9] and in experiment [10] was inactive. Also, in [14], the outcome was inactive. In addition, the AC50 in experiment [11] was 2.72 µM (active); in [12], 1.54 µM (active); in [13] it was 0.359 µM (active); in [15] it was 1.84 µM (active).
Regarding `CC(C)(C)NC(=O)[C@H]1CC[C@H]2[C@@H]3CC[C@H]4NC(=O)C=C[C@]4(C)[C@H]3CC[C@]12C`, the result in experiment [8], in [3], in experiment [5], in experiment [9], in experiment [10] and in experiment [13] was inactive. Moreover, the outcome in experiment [14] was inactive. The AC50 is 3.77 µM (active) in experiment [6], 34.4 µM (active) in experiment [11] and 1.57 µM (active) in [15].
Regarding `CCCCCCCOC(=O)c1ccc(O)cc1`, the call in [8], in experiment [9] and in [10] was inactive. The figures for the AC50 in experiment [2], in experiment [3] and in experiment [4] were 5.06 µM (active), 3.39 µM (active) and 3.08 µM (active), respectively.
Regarding `c1ccc2c(c1)[nH]c1ccccc12`, the AC50 in experiment [16] was 0.94 µM (active).
For the compound `CC(=O)OC1CCCCC1C(C)(C)C` (centres undefined), the call in experiment [1], in experiment [2], in experiment [3], in experiment [4], in experiment [7] and in experiment [17] was inactive. Moreover, the result in experiment [9] and in experiment [10] was inactive.
With `CC/C=C\C/C=C\C/C=C\CCCCCCCC(=O)OC`, in experiment [16], the AC50 is 11.1 µM (active).
With `C=C1C[C@H]2[C@@H]3C=C(C)C4=CC(=O)CC[C@]4(C)[C@H]3CC[C@]2(C)[C@@]1(OC(C)=O)C(C)=O`, the AC50 was 29.2 µM (active) in experiment [8], 0.0079 µM (active) in experiment [1] and 27.5 µM (active) in experiment [7]. The result in [2], in experiment [3], in experiment [4], in [9] and in [10] was inactive.
For `O=C(O)c1ccc2c(c1)C(=O)OC2=O`, the call in experiment [1], in experiment [2], in experiment [3], in [6], in [7] and in experiment [9] was inactive. The result in experiment [10] was inactive. Also, in [4], the concentration at half-maximal activity (AC50) was 22.6 µM (active).
With `CC(C)=CCCC(C)=CC#N`, the outcome in experiment [8], in experiment [3], in experiment [4], in experiment [5], in experiment [7] and in experiment [9] was inactive. The compound was classed as inactive in experiment [10].
